Screens from PubChem BioAssay.
MCF10A rerep – inducers of DNA re-replication in MCF 10A breast cells; MCF 10A DNA re-replication, Hoechst nuclear intensity, 48 h; Potency, µM (series often up to 46.1 µM), actives largely listed as activators; 350,000 compounds, 2.9% hits; AID 624296; further: nearly all actives have a fitted effect of over 50% in size
KB-3-1 cytotox – kills parental KB-3-1 adenocarcinoma cells | AID 1347075 | KB-3-1 viability, CellTiter-Glo ATP luminescence, 72 h | Potency, µM (series often up to 46.1 µM), hits mostly cytotoxic | 400,000 compounds, 1.4% hits; further: nearly all actives have a fitted effect of over 60% in size
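Cells are dispensed, compounds pinned in, plates held at 37 °C for 72 h, then CellTiter-Glo is added and luminescence read after 10 minutes. Cell line: parental KB-3-1 in phenol-red-free DMEM, 10% FBS.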
VP16 counter – Gal4-VP16 reporter inhibition counter-screen. Potency, µM (doses to about 53.6 µM), actives largely listed as inhibitors. AID 2546. Drosophila S2 Gal4-VP16 UAS-luciferase, luminescence, 20 h. 310,000 compounds, 3.5% hits;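 further: Gal4-VP16 expression switched on by copper sulfate through the metallothionein promoter; nearly all actives have a fitted effect of over 50% in size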
KB-V1 MDR tox – kills drug-selected multidrug resistant KB-V1 cells. KB-V1 MDR cells viability, CellTiter-Glo, 72 h. Potency, µM (series often up to 46.1 µM), most hits filed as cytotoxic. 400,000 compounds, 3.4% hits. AID 1347076; further: nearly all actives have a fitted effect of over 60% in size
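Potencies derive from concentration-effect curves fitted to normalized luminescence (CellTiter-Glo) of KB-V1 cells treated for 72 h at 37 degrees C in phenol-red-free DMEM containing 10% FBS.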
SW480 rereplic – DNA re-replication induction in SW480 cells; 340,000 compounds, 1.8% hits; Potency, µM (titrated, usually from 46.1 µM), most hits filed as activators; SW480 DNA re-replication, Hoechst DNA content imaging, 48 h; further: nearly all actives have a fitted effect of over 55% in size
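250 cells/well; 23 nL cpd via pin tool; 48 hr, 37 C, 5% CO2; Hoechst 40 min; imager read of total nuclear intensity, ex 405/em 500-530 nm.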
RORg inh – inhibitors of mouse ROR gamma transcriptional activity; Drosophila S2 Gal4-RORgamma UAS-luciferase reporter, 20 h; Potency, µM (doses to about 53.6 µM), usual class: inhibitors; 310,000 compounds, 5.4% hits; P51450; further: nearly all actives have a fitted effect of over 60% in size
Target sequence (P51450 whole entry, looked up, the tested form may be a part): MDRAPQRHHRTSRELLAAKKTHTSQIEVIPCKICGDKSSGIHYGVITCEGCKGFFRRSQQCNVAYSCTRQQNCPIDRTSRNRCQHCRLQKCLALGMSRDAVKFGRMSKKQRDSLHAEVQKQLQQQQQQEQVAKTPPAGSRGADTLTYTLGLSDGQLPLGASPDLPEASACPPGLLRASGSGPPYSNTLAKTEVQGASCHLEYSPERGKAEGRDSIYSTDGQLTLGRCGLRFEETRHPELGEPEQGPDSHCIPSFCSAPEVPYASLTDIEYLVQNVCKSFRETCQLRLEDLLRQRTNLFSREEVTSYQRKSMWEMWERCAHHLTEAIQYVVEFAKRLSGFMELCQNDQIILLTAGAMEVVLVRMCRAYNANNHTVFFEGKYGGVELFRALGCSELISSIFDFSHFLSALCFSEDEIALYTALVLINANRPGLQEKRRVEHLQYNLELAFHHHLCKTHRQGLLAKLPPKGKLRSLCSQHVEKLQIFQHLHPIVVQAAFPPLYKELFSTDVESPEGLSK
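Read-out: Photinus luciferase luminescence; inhibitors lower reporter signal. Insect Schneider cells with Gal4-ROR gamma fusion under metallothionein promoter, UAS reporter; 700 uM final copper sulfate induction, 20 hr, ambient temperature.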
A number is an active result; . = inactive; ? = inconclusive; / = not tested or not shown; [ ] = dose if it differs, or a comment. Compounds with a hit are over-represented: about 10% of the library has one in this group of screens. The call rests on the fitted dose curve; in most records, active means well fitted curve in the direction sought with a large enough effect; inconclusive means small, poorly fitted or top-dose-only effect, or another doubt; inactive means no such curve, though single readings can be large; an effect the other way counts as inactive or inconclusive.

SMILES	MCF10A rerep	KB-3-1 cytotox	VP16 counter	KB-V1 MDR tox	SW480 rereplic	RORg inh
CC(C)CNC(=O)Nc1cc(C(=O)NCc2ccc(C(C)C)cc2)ccc1N1CCCC1	/	.	/	.	/	/
Cc1ccc(C)c(CN2CCC(CNC(=O)C(CC(C)C)N3Cc4ccccc4C3=O)CC2)c1 (stereo not drawn)	/	.	/	.	/	/
CC(C)c1ccc(NC(=O)c2ccc3oc(=O)c(S(=O)(=O)c4ccc(F)cc4)cc3c2)cc1	/	.	/	.	/	/
CCCCn1c(SCC(=O)NC(C)CC)nc2ccc(N3CCOCC3)cc2c1=O (stereo not drawn)	.	.	20µM	3.3µM	.	1.3µM
CC(=O)Nc1ccc(S(=O)(=O)NC2CC(=O)N(c3ccc(C)cc3)C2)cc1 (stereo not drawn)	.	.	/	.	6.5µM	/
Cc1ccc(C(=O)NCCc2cc3ccc(C)c(C)c3[nH]c2=O)cc1[N+](=O)[O-]	.	.	.	4.11µM	?	.
O=C(NCc1ccc2c(c1)OCO2)c1ccc(Cl)c(S(=O)(=O)NCc2ccccc2)c1	?	.	.	23µM	.	.
Nc1nc2ccccc2n1/N=C/c1ccc(-c2ccccc2)o1	?	?	?	21µM	?	7.9µM
CCn1c(SCC(=O)N2CCN(c3ccc(F)cc3)CC2)nnc1-c1ccncc1	.	.	.	18µM	.	.
CCn1ncc(Br)c1C(=O)Nc1cc(C(=O)OC)ccc1C(=O)OC	.	.	.	.	.	.
CC(=O)NC12CC3CC(C1)CC(C(=O)N(C)Cc1cccc(Cl)c1Cl)(C3)C2	.	.	7.08µM	.	.	?
Cc1ccc(NC(=S)N2CCN(c3ncccn3)CC2)c(C)c1	.	.	?	.	.	35µM
O=C(Nc1ccc([N+](=O)[O-])cc1)Nc1ccc([N+](=O)[O-])cc1	.	/	.	/	.	.[10 µM]
CCN(CC)S(=O)(=O)c1cc(C(=O)Nc2cc(Cl)ccc2N2CCN(C)CC2)ccc1Cl	.	.	.	.	.	?
Cc1c(C(=O)Nc2ccccc2)cnn1-c1ccccc1	.	.	/	.	.	/
CCOC(=O)[C@]12CCCC=C1N(Cc1ccco1)C(=O)[C@H](CC(=O)NCCC(C)C)C2	/	.	/	?	/	/
COc1ccc(C2CC(c3ccccc3)n3nnnc3N2)cc1 (stereo not drawn)	.	.	.	.	.	.
O=C(c1ccc(S(=O)(=O)Nc2ccccc2)cc1)N1CCC1	.	.	/	.	15µM	/
CC(C)N(Cc1ccccc1)c1ncnc2c1nnn2C	/	.	/	.	/	/
COc1cccc2[nH]c3c(N4CCN(Cc5ccc6c(c5)OCO6)CC4)ncnc3c12	/	/	.	/	/	.
CCc1cccc(C)c1NC(=O)C(C)Sc1nc2c(c(=O)[nH]1)CCCC2 (stereo not drawn)	/	.	/	.	/	/
O=C(COc1ccc(-c2ccccc2)cc1)N1CCN(S(=O)(=O)Cc2ccccc2)CC1	.	3.7µM	.	4.6µM	?	.
O=C(c1ccc(Cl)cc1)N1CCN(S(=O)(=O)/C=C/c2ccccc2)CC1	.	23µM	/	.	.	/
Cc1ccsc1/C=N/NC(=O)c1cccs1	.	.	12.6µM	.	.	10µM
O=C(Nc1cccc(F)c1)[C@H](CSCc1ccccc1)N1Cc2ccccc2C1=O	/	.	/	.	/	/
SMILES	MCF10A rerep	KB-3-1 cytotox	VP16 counter	KB-V1 MDR tox	SW480 rereplic	RORg inh
Cc1nn(C)c(C(=O)N/N=C/c2ccc(-c3ccccc3)cc2)c1Cl	?	.	11µM	.	.	8.9µM
Cc1cccc(Cn2ncc(Cl)c(Cl)c2=O)c1	13µM	?	?	20.6µM	5.8µM	?
COc1ccc2c(c1)O[C@@H](c1cccc(C(F)(F)F)c1)[C@H](OC(=O)NS(=O)(=O)c1ccc(F)cc1)C2=O	/	/	.	/	/	.
COc1ccc(NC(=S)Nc2ccccc2)cc1	.	.	?	.	.	?
O=c1cnn([C@@H]2O[C@H](CO)[C@@H](O)[C@H]2O)c(=O)[nH]1	.	?	.	4.1µM	.	.
COc1ccccc1-c1ccc(=O)n(CC(=O)NC2CCc3ccccc32)n1 (stereo not drawn)	.	.	?	.	.	3.5µM
COc1ccc(C(=O)On2c(-c3ccc(Br)cc3)nc3ccccc3c2=O)cc1	9.2µM	?	5µM	?	?	7.1µM
O=[N+]([O-])c1ccc(O)c(/C=N/Nc2ccccn2)c1	?	?	11µM	.	1.3µM	10µM
Cc1cccc(NC(=O)C2CCC(CNS(=O)(=O)c3csc(C(N)=O)c3)CC2)c1C (stereo not drawn)	/	.	/	?	/	/
COc1ccc(O)c(C(=O)CC(=O)c2ccc(F)cc2)c1	.	?	?	2.91µM	.	?
C=CCOc1ccc(CN(C)c2ccc(S(=O)(=O)N3CCN(C)CC3)cc2[N+](=O)[O-])cc1	?	?	/	8.2µM	.	/
Cc1ccc(S(=O)(=O)N(CC(=O)Nc2cccnc2)c2cccc(Br)c2)cc1	?	?	.	?	?	.
CC(=O)c1sc(N/N=C\c2ccc(N(C)C)cc2)nc1C	16.4µM	.	.	.	?	.
COc1ccc(CNC(=O)C2CC(c3ccc(F)cc3)=NO2)cc1 (stereo not drawn)	?	.	.	.	.	.
Cc1cc(Nc2ncc(Cl)cc2Cl)n[nH]1	.	.	.	.	.	11µM
COc1cccc([C@@H]2Oc3ccc(Br)cc3C(=O)[C@H]2OC(=O)Nc2ccc(C)c(Br)c2)c1	/	/	.	/	/	.
O=C(O)C1NCCc2ccccc21 (stereo not drawn)	.	.	.	.	.	.
Cc1cccc(C)c1NC(=O)C(C1CC1)n1c(-c2ccc(-c3ccccc3)cc2)nc2ccccc21 (stereo not drawn)	/	.	/	.	/	/
COc1ccc(N2CCN(S(=O)(=O)c3cc(-c4cc(C)no4)ccc3C(C)C)CC2)cc1	.	.	.	?	.	.
CC1CN(C(=O)CCc2cc(C(C)(C)C)c(O)c(C(C)(C)C)c2)CC(C)O1 (stereo not drawn)	.	.	.	.	.	.
c1ccc(Cn2c[n+](Cc3ccccc3)c3ccccc32)cc1	.	23.1µM	.	.	.	.
COc1cc(OC)c(NC(=O)CSc2nc3ccncc3[nH]2)cc1Cl	/	.	/	.	/	/
CCN1CCN(c2ccc(Nc3ccnc4ccccc34)cc2)CC1	?	?	/	.	15µM	/
O=C(Nc1cccc2nsnc12)c1ccc(-c2cccc(Cl)c2)o1	5.8µM	.	?	.	.[9.22 µM]	?
CC(=O)N1CCN(c2ccc(Nc3ncnc4c3oc3ccccc34)cc2)CC1	?	?	?	21µM	.[9.22 µM]	.
